Compounds with a hit are over-represented: about 1% of the library has one in this group of screens.
Hsp90 inh = displaces geldanamycin probe from tumor Hsp90 | NCI-N417 lysate Hsp90, Cy3B-geldanamycin FP displacement | inhibition, % at 30 µM | 64,000 tested, 0.35% active | P07900;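 active = inhibition above 50%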
BAP1 block = blocks human BAP1 ubiquitin-AMC hydrolysis; Q92560; recombinant BAP1, Ub-AMC hydrolysis fluorescence kinetic; stronger effect = lower value; calls only at 20 µM; 72,000 tested, 0.48% active; AID 436;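 active = activity remaining at or below 50% of control, provided the compound also passes the data quality filters; inactive = the rest, including low values that fail the filters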
Cdc25B inh = human M-phase inducer phosphatase 2 inhibition. P30305. recombinant Cdc25B, OMFP fluorescence Ex485/Em525. inhibition, %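 (compounds tested at 10 µM final in the well)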. 65,000 tested, 0.1% active. AID 368; in the data active = inhibition above about 50%
DUSP1 inh = inhibitors of human MKP-1 phosphatase | P28562 | recombinant MKP-1, OMFP hydrolysis fluorescence | inhibition, %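 (compounds tested at a single concentration somewhere between 10 and 100 µM)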 | 65,000 tested, 0.15% active;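 active = inhibition above about 50%, limit read from the data; inconclusive = inhibition over screen mean plus 3 SD, below that limit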
Target sequence (P28562 whole entry, looked up): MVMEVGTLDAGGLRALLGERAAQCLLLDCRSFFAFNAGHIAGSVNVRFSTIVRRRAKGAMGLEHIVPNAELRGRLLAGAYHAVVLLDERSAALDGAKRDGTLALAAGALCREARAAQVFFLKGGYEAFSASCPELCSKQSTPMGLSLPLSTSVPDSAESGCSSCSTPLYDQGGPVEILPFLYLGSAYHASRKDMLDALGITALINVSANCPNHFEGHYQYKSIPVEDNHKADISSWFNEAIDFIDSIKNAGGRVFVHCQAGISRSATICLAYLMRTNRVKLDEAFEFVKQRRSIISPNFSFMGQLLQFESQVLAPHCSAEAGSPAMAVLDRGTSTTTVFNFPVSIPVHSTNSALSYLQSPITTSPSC
BAP1 inh conf = BAP1 (human) enzyme inhibition, confirmed | shares compounds with BAP1 block | purified BAP1, Ub-ethyl ester hydrolysis, HPLC; stronger effect = lower value | % of control activity, % at 20 µM | 310 tested, 8% active | AID 753;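 active = percent of control activity at or below 60%; inconclusive = HPLC trace unusable from injection failure or solvent front hiding peaks; inactive = the rest, plus ubiquitin peak ratio over a set limit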
A number is an active result; - = inactive; ? = inconclusive; . = no result given; + = active, no number.

SMILES | Hsp90 inh | BAP1 block | Cdc25B inh | DUSP1 inh | BAP1 inh conf
N#Cc1c(NC(=O)COC(=O)C2CC3C=CC2C3)oc(-c2ccccc2)c1-c1ccccc1 (centres undefined) | - | + | - | - | 41.9
O=C(CCS(=O)(=O)c1ccccc1)Nc1nc2c(s1)COc1ccccc1-2 | - | + | - | - | -
NC(=O)c1ccccc1N/C=C/C(=O)c1ccco1 | - | + | - | - | -
Oc1ccc(Br)cc1/C=N/n1cnc2ccccc21 | - | + | - | - | -
Cc1ccc(S(=O)(=O)Nc2ccc(Br)cc2C(=O)c2ccc(Cl)cc2)cc1 | . | - | . | . | .
O=S(=O)(c1ccc(-c2nnc(SCc3nnc(-c4ccccc4)o3)o2)cc1)N1CCCC1 | - | + | - | - | -
CC(CCOC(=O)CN1CCCCC1)CCc1ccccc1 (centres undefined) | . | - | . | . | .
Cc1ccc(C)c(S(=O)(=O)N2CCC(c3nc4c(nnn4Cc4ccc(F)cc4)c(=O)[nH]3)CC2)c1 | - | + | - | - | -
NC(=O)c1ccccc1NS(=O)(=O)Cc1ccccc1 | - | . | - | - | .
COc1ccccc1OCC(=O)Nc1oc(-c2ccccc2)c(-c2ccccc2)c1C#N | - | . | - | - | .
O=C(CN1C(=O)c2ccccc2C1=O)Nc1ccc(C(=O)Nc2cccc(O)c2)cc1 | . | - | . | . | .
O=C(c1cccs1)N(Cc1ccco1)C1CCS(=O)(=O)C1 (centres undefined) | - | - | - | - | .
Cn1c(C(=O)N2CCCc3ccccc32)cc2c(=O)n3ccccc3nc21 | - | + | - | - | -
CN1CCCN(C2CC(=O)N(c3ccc(Br)cc3)C2=O)CC1 (centres undefined) | . | - | . | . | .
COc1ccc(OC)c(NC(=O)c2cc(-c3ccc(C)cc3O)n[nH]2)c1 | - | + | - | - | -
COc1cc2ccccc2cc1C(=O)Nc1ccc2oc(-c3ccc(Br)cc3)nc2c1 | . | - | . | . | .
COc1cccc(C2/C(=C(\O)c3c(C)nc4c(C)cccn34)C(=O)C(=O)N2CCCN(C)C)c1OC (centres undefined) | - | - | - | - | .
CCOC(=O)c1ccc(NC(=O)CSc2nc(C)cc(=O)[nH]2)cc1 | - | + | - | - | ?
CCn1c(SCc2nnc(-c3ccccc3)o2)nnc1-c1ccc(S(=O)(=O)N2CCCC2)cc1 | - | - | - | - | .
CCOc1cc2c(c([N+](=O)[O-])c1)NC(c1ccc([N+](=O)[O-])cc1)C1CC=CC21 (centres undefined) | . | - | . | . | .
COc1cc(OC)c(/C=C2/C(=O)Nc3ccccc32)c(OC)c1 | - | - | . | . | .
CSc1nc(-c2ccccc2O)nc(-c2ccccc2O)n1 | - | + | - | - | -
CCOC(=O)CSc1nc2cc(OC)ccc2cc1C#N | - | + | - | - | -
CCOC(=O)c1c(NC(=O)CN2C(=O)c3ccccc3C2=O)sc2c1CCC2 | . | - | . | . | .
O=C(Nc1nc2c(s1)COc1ccccc1-2)c1cccs1 | - | - | - | - | .
SMILES | Hsp90 inh | BAP1 block | Cdc25B inh | DUSP1 inh | BAP1 inh conf
O=C1c2ccccc2-c2ncnc3cccc1c23 | - | - | - | - | .
Cc1ccc(Cn2nnc3c(=O)[nH]c(C4CCN(S(=O)(=O)c5cc(C)ccc5C)CC4)nc32)cc1 | - | + | - | - | -
CCOC(=O)C1CCN(S(=O)(=O)c2ccc3c4c(cccc24)C(=O)N3)CC1 | - | + | - | - | -
Cc1ccc2c(SCC(=O)NCc3ccco3)nc(-c3ccc(F)cc3)nc2c1 | - | + | - | - | -
CSc1sc(C)cc1C1C(C#N)=C(N)N(c2cccnc2)C2=C1C(=O)CC(C)(C)C2 (centres undefined) | - | - | - | - | .
CCOc1cc(C2C(C(=O)OC)=C(C)NC3=C2C(=O)CC(c2ccc(OC)cc2)C3)cc(Cl)c1O (centres undefined) | . | - | . | . | .
C=CCc1ccccc1OCCn1ccnc1 | - | + | - | - | -
CCC(=O)Nc1cc(-c2nn(C)c(=O)c3ccccc23)ccc1OC | - | - | - | - | .
CCOc1ccccc1Oc1coc2cc(O)ccc2c1=O | - | + | - | - | -
COc1ccccc1Oc1coc2cc(O)ccc2c1=O | - | + | - | - | -
CC(=O)N1c2ccccc2NC2=C(C(=O)CC(c3ccccc3)C2)C1c1ccc2c(c1)OCO2 (centres undefined) | . | - | . | . | .
CCOC(=O)Cc1csc(-n2sc3ccccc3c2=O)n1 | - | + | - | - | 42.3
COc1ccc(-c2nn(C)c(=O)c3ccccc23)cc1NC(=O)Cn1nc(C)c2ccccc2c1=O | - | + | - | ? | -
Clc1ccccc1N=c1oc2ccccc2cc1-c1nc2ccccc2[nH]1 | . | - | . | . | .
COc1ccc(N(CC(=O)Nc2ccc(F)c(Cl)c2)S(=O)(=O)c2c(C)noc2C)cc1 | - | + | - | - | -
CCCCc1ccc(Nc2nc(CCC)cc(=O)[nH]2)cc1 | - | + | - | - | -
O=C(CSc1nnc(-c2ccc(F)cc2)o1)Nc1ccc(S(=O)(=O)N2CCCCCC2)cc1 | - | + | - | - | -
COc1ccc2c(C=Nc3c(C)n(C)n(-c4ccccc4)c3=O)c(O)n(Cc3ccco3)c(=O)c2c1 | - | + | - | - | -
CCOC(=O)c1oc2ccccc2c1NC(=O)COc1ccc(F)cc1 | - | + | - | - | -
CCOC(=O)c1ccc(OCC(=O)c2ccc(O)cc2O)cc1 | - | + | - | - | -
CCSc1sccc1C1C(C#N)=C(N)N(c2cccnc2)C2=C1C(=O)CCC2 (centres undefined) | - | + | - | - | -
O=c1nc2n3ccccc3ncc-2s1 | . | - | . | . | .

High-throughput results from PubChem BioAssay.
